# Mcl1-Bid inh: Mcl-1/Bid interaction inhibition. 220,000 tested, 0.97% active. AID 1021. inhibition, % at 21.7 µM. TR-FRET Mcl-1/Bid-Dy647 peptide binding, 1536-well. Q07820;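 active = compounds that cut the binding signal by more than half at the single screening dose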;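 also: His-tagged Mcl-1 with europium anti-His antibody binding Bid BH3 peptide; 0% = Mcl-1 plus peptide wells and 100% = peptide-only wells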
# 14-3-3 Bad PPI: disrupts binding of bovine 14-3-3 zeta to phospho-Bad peptide; TR-FRET 14-3-3zeta/Dy647-pBad peptide displacement, 1 h; 220,000 tested, 0.71% active; P63103; inhibition, % at 21.7 µM;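 active = inhibition above about 70%, limit read from the data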;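 also: 0% = full 14-3-3 plus peptide FRET controls and 100% = background without 14-3-3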
# Target sequence (P63103 whole entry, looked up): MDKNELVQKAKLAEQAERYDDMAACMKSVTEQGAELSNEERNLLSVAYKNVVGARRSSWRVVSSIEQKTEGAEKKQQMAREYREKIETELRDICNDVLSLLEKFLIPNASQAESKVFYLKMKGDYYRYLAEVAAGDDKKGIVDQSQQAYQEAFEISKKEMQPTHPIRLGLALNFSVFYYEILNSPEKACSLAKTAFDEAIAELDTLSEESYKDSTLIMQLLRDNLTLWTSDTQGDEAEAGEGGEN
# p47phox inh: p47phox (human) inhibition; inhibition, % at 24.7 µM; 220,000 tested, 0.53% active; p47phox/p22phox peptide binding, fluorescence polarization, 2 h; AID 1274; P14598;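 active = inhibition above about 30%, limit read from the data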;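 also: 0% = p47phox with labelled peptide and 100% = labelled peptide alone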
# Target sequence (P14598 whole entry, looked up): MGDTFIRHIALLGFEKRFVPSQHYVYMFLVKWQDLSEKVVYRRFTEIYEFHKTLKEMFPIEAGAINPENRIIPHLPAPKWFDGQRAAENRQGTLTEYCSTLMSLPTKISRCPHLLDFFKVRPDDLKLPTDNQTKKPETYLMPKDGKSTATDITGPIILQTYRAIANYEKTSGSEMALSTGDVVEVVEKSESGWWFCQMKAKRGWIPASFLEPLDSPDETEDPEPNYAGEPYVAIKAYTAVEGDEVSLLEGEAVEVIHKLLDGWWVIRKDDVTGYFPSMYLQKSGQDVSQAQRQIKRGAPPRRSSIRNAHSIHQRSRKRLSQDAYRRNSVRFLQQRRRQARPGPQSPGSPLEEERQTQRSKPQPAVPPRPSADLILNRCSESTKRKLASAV
# Mcl1-Noxa inh: disrupts binding of human Mcl-1 to Noxa peptide. inhibition, % at 21.7 µM. Q07820. 220,000 tested, 1.5% active. TR-FRET Mcl-1/Noxa peptide binding, 2 h;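 active = compounds that cut the protein-peptide binding signal by more than 50% relative to plate controls in a single-dose test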;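 also: His-tagged Mcl-1 with rhodamine Noxa BH3 peptide and terbium anti-His antibody; 0% = Mcl-1 plus Noxa peptide wells and 100% = peptide-only wells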
# Mcl-1 Bim block: human Bim-Mcl-1 interaction inhibition. Q07820. Bead-based flow cytometry, Bim peptide-Mcl-1 binding. inhibition, % at 10 µM. 190,000 tested, 0.1% active; in the data active = inhibition above about 40%;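 also: 0% = no compound tracer wells and 100% = peptide blocker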
# * = called active by the depositor; i = inactive; / = no result given; [ ] = another dose, or the depositor's remark. Sampled rows, rich in hits. Any-hit rate of the full collection: about 3.1%.
SMILES,Mcl1-Bid inh,14-3-3 Bad PPI,p47phox inh,Mcl1-Noxa inh,Mcl-1 Bim block
CN1CCN(c2ncnc3c2[nH]c2ccc(F)cc23)CC1,-9.9,1.2,-1.4,37.0,-5.0
CCCn1nc(C(=O)Nc2ccc(S(=O)(=O)Nc3nccs3)cc2)c2ccccc2c1=O,-35.4,8.4,-55.9,51.1*,-1.0
CCOc1c(Cl)cc(CNc2ccc(N3CCCC3)cc2)cc1OC,-19.0,-3.1,5.8,88.4*,9.0
Clc1ccccc1CN1CCc2sccc2C1,88.3*,-0.7,-8.5,15.8,-3.0
O=C(Nc1cccc([N+](=O)[O-])c1)c1ccn[nH]1,-12.8,-20.9,7.9,-5.5,1.0
COc1ccc(C(=O)Nc2cc(C)on2)cc1S(=O)(=O)N1CC(c2ccccc2)CC1=O (stereo not drawn),-28.4,90.1*,-11.1,10.9,-4.0
O=C(c1ccccc1Br)N1CCN(c2ccccc2)CC1,-22.8,16.6,-5.2,3.5,-2.0
O=C1NC(=S)S/C1=C1\Sc2ccccc2N1CCCS(=O)(=O)O,5.3,10.5,-17.7,74.5*,-5.0
CCOC(=O)C(=CNc1ccc(Oc2cccnc2)nc1)C(=O)OCC,-14.7,-6.5,37.5*,4.7,/
O=C1C(C=NCc2ccncc2)=C(O)c2ccccc21,95.8*,-5.2,1.6,16.5,0.0
O=C(Cc1c(F)cccc1Cl)Nc1ccon1,82.6*,-5.4,-44.9,2.9,0.0
CC(C)CNC(=O)c1c(N)n(/N=C/c2ccccn2)c2nc3ccccc3nc12,55.9*,23.6,9.2,23.2,-7.0
COc1cc(/C=C2\SC(=N)N(c3ccc(F)cc3)C2=O)ccc1O,-18.0,7.1,-8.5,53.2*,0.0
N#C/C(=C(O)\C=C\c1ccccc1)c1nc2ccccc2[nH]1,49.9,25.6,8.9,67.3*,/
CCCCCCC(=O)N/N=C(\C)Cc1ccccc1,-13.8,-3.2,-14.5,69.7*,-3.0
COc1cc(C(=O)NC(CCSC)C(=O)OCC(=O)C(C)(C)C)cc(OC)c1OC (stereo not drawn),-11.1,-24.9,-6.9,-2.4,14.0
CCOc1ccccc1N1CCN(C(=O)c2csc(C)c2CC)CC1,-10.9,0.3,-10.9,9.1,-3.0
NC(=O)c1ccsc1NC(=O)COC(=O)CCOc1ccccc1,-20.9,22.2,-13.1,25.1,/
O=C1CC(C(=O)N(c2ccccc2)C(C(=O)NC2CCCC2)c2ccncc2)CS1 (stereo not drawn),-4.6,-9.9,5.5,10.5,0.0
Cc1[nH]n(C(N)=S)c(=O)c1N=Nc1ccc2ccccc2c1,-122.6,-28.1,-11.8,-16.9,2.0
CCc1ccc(NC(=O)N(CCN2CCOCC2)Cc2ccc3c(c2)CCCN3CC)cc1,-69.2,-9.7,43.0*,73.9*,-7.0
COc1ccc(NC(=O)CN(C)C(C)C(=O)N2CCCCC2)cc1 (stereo not drawn),56.3*,66.0,-1.3,24.4,-3.0
OCCNc1nc(N2CCN(Cc3ccccc3)CC2)nc2ccccc12,22.4,80.3*,-16.6,46.2,4.0
O=C(c1cccc(F)c1)N1CCCN(C(=O)c2cccc(F)c2)CC1,-19.0,2.0,-10.1,-1.4,0.0
COc1ccc(N=Cc2cc(Cc3ccccc3Cl)cc([N+](=O)[O-])c2O)cc1OC,-0.7,22.5,-228.2,61.4*,-1.0
SMILES,Mcl1-Bid inh,14-3-3 Bad PPI,p47phox inh,Mcl1-Noxa inh,Mcl-1 Bim block
CCOC(=O)c1ccc(Nc2nc(-c3cccnc3)nc3ccccc23)cc1,46.3,75.1*[fluorescence artefact?],-22.3,35.0,0.0
Cc1ccc(NC2(c3nnnn3-c3c(C)cccc3C)CCCCC2)cc1,-18.6,-0.7,12.7,11.5,-3.0
CC(=O)Oc1ccc(N2C(=O)C3C4C=CC(CO)(O4)C3C2=O)cc1 (stereo not drawn),-4.3,11.5,-0.2,25.1,0.0
Fc1ccc(Nc2nc(-c3ccncc3)cs2)cc1,-10.4,-7.3,-7.0,50.7*,-2.0
C#CCn1cc(C=C2C(=O)c3ccccc3C2=O)c2ccccc21,i,i,81.3*,54.7*,25.0
Cc1nc2ccccc2n2c(O)c(CC(=O)O)cc12,-28.6,-2.3,34.9*,16.6,-1.0
O=C(O)C(Cc1ccccc1)N1C(=O)/C(=C/c2ccccc2)SC1=S (stereo not drawn),17.4,-1.0,-2.0,20.8,-5.0
Nc1cc2nsnc2cc1Br,-44.1,7.8,18.3,61.1*,0.0
O=c1cc(CO)oc(C(Nc2ccccn2)c2ccsc2)c1O (stereo not drawn),5.5,-3.7,-10.4,48.5,-2.0
COc1ccc(OC)c(N2C(=O)[C@@H]3C(c4ccccc4Cl)=NO[C@@H]3C2=O)c1,-40.3,13.9,-1.2,59.3*,2.0
N#Cc1ccc(CSc2nnc(-c3c[nH]c4ccccc34)n2-c2ccccc2)cc1,-3.1,-2.1,1.8,16.9,1.0
COc1ccc(CN(C(=O)Cc2cccs2)C(C(=O)NC2CCCC2)c2ccncc2)cc1 (stereo not drawn),-10.4,-15.9,-10.6,1.8,-2.0
CN(C)c1ccc(-c2n[nH]c(=S)n2-c2ccccc2)cc1,-35.7,-2.1,-9.2,50.6*,-3.0
COC(=O)N/N=C(\C)c1cccs1,-20.9,0.2,-7.1,2.8,/
O=C1CN(C(=O)CNCc2ccccc2Cl)c2ccccc2N1,27.6,36.6,-5.6,24.4,/
COc1ccccc1NC(=O)c1sc2ncn(Cc3cccc(C)c3)c(=O)c2c1C,-4.0,-13.0,-34.8,1.6,1.0
Cn1cnnc1SCC(=O)Nc1sc2c(c1C(N)=O)CCC2,-64.3,16.0,-27.6,99.8*,-1.0
CC1CCN(C2(O)C(=O)Nc3ccc(Br)cc32)CC1 (stereo not drawn),-16.4,82.6*,-2.1,-0.7,93.0*
Nc1ccccc1Nc1cc(-c2ccccc2)nn1-c1cccc(Cl)c1,-60.4,-7.3,-7.3,12.0,-5.0
COc1ccccc1C(=O)N1CCN(C2CCN(Cc3ccccc3)CC2)CC1,47.9,83.6*,-10.1,31.8,-8.0
O=C(NCC1CCCO1)c1csc(Nc2cccc3ccccc23)n1 (stereo not drawn),7.4,1.7,4.1,5.6,-1.0
CCCC(=O)OCCNc1cc(Sc2nc3ccccc3[nH]2)c2nonc2c1[N+](=O)[O-],-62.2,-11.8,-5.0,51.8*,-1.0
CCN(CC)c1ccc(C=Nc2ccccc2)c(O)c1,-21.0,-3.0,-18.5,24.1,1.0
CC(=O)Nc1sc2c(c1CN1CCN(c3ccc(F)cc3)CC1)CCCC2,-23.6,-5.2,-11.4,22.6,-5.0
Cc1ccc(S(=O)(=O)ON2C(=O)c3ccccc3C2=O)c(C)c1,-37.3,12.7,-17.4,70.9*,-17.0
COC(=O)c1c(NC(C)=O)sc2c1CCCC2,-18.7,-18.1,-12.9,7.6,0.0
COc1cc(N2CCCC2)c(OC)cc1/C=C(/C#N)c1ccc(Br)cc1,-12.0,10.3,-11.0,10.8,/
CCN(CC)c1ccc(C=C2C(=O)OC3(CCCCC3)OC2=O)cc1,-27.5,-13.8,-74.8,5.4,0.0
